From PubChem BioAssay AID588342 (National Center for Advancing Translational Sciences (NCATS), 2011)
Among all 360,000 compounds or so, about 25,000 (6.9%) were called active. A call without a number means that no potency is given here. Roughly 9% stayed inconclusive and do not appear here. Calls come from the whole dose curve; as a rule, active = well fitted inhibition curve with a large enough effect; inconclusive = small, poorly fitted or top-dose-only effect; inactive = flat fitted curve, though single readings scatter. For the sample, actives were picked, then their nearest neighbours and some compounds at random.

target: Luciferin 4-monooxygenase (Photinus pyralis) (UniProt P08659); assay: qHTS profiling assay for firefly luciferase inhibitor/activator using purifed enzyme and Km concentrations of substrates (counterscreen for miR-21 project); conditions: purified FLuc, luminescence inhibition; series mostly up to 57.5 µM; note: nearly all actives have a fitted effect of over 55% in size
Sequence (P08659 whole entry, looked up): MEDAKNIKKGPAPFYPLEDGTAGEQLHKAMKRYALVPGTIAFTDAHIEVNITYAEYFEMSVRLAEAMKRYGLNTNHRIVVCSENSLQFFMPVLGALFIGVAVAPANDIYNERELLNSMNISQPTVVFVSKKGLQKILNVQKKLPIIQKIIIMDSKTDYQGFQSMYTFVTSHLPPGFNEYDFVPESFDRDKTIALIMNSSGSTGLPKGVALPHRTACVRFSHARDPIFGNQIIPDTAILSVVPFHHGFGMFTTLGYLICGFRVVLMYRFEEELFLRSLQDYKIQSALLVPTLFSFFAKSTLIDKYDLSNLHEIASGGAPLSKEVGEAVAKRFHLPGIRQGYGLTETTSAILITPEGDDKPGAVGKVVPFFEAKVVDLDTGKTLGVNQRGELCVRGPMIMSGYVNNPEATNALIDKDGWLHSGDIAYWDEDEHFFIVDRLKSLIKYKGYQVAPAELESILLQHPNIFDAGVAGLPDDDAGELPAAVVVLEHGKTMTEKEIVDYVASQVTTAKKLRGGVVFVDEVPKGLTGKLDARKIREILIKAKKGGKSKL
From the text: MLPCN Grant: 1 R21 NS059478-01 (miR-21 grant) Assay Provider: NCGC NCGC Assay Overview: Firefly (Photinus pyralis) luciferase is one of the most commonly used transcriptional reporters for a number of reasons. It is considered one of the more dynamically responsive reporters -that is, responsive to changes in reporter transcription - as it requires no post-translational modifications and is enzymatically active directly after protein synthesis (Wood, 1998). Additionally, the half-life of the luciferase protein is short relative to other reporter-gene products (Wood, 1995). Whereas reporters with long half-lives potentially allow for increased signal due to accumulation of reporter-gene product, once accumulated in the cell, dynamic changes in reporter-gene expression may be difficult to detect(Fan and Wood, 2007; Almond et al., 2004). It has been shown that wild-type P. pyralis luciferase has a half-life of approximately […] hours in mammalian cells (Thompson et al., 1991). Firefly luciferase reporter-gene assays are also generally considered one of the most sensitive assay types (Wood, 1995; Wood, 1998). Although light produced in a bioluminescence reaction is of lower intensity than that produced during fluorescence emission, this is offset by little to no background light inherent to luminescent assays. Thus the luciferase reporter can be expressed at much lower levels than fluorescent proteins while still providing robust signal. # However, it was initially observed, in 1991, by Thompson et al., that compounds that resemble the substrates of firefly luciferase (FLuc) can act as competitive inhibitors of the enzyme, and that these compounds, upon interaction with luciferase in the cell, can actually stabilize the protein and increase its half-life. Accumulated intracellular FLuc protein can be measured as an increase in luminescence signal, upon addition of detection reagents (which contain high concentrations of FLuc substrates) commonly used in high-throughput screening. In cell-based reporter gene assays that use FLuc as the reporter gene to quantitate the potential influence of a given compound against the target biology, this apparent increase in luminescence can mistakenly be interpreted as identification of a compound that is active against the target of interest. This is the case for the miR-21 FLuc reporter gene assay used to identify inhibitors of the miR-21 pathway (PubChem AID 2289) - compounds of interest will inhibit miR-21 biogenesis/expression or activity, and are identified by causing an increase in luminescence, due to increased FLuc translation. However, FLuc inhibitory compounds that stabilize the FLuc protein will give an identical read-out, making it difficult to distinguish compounds that are active against the target from those active against FLuc. Previous profiling work to determine the prevalence of compounds that affect FLuc enzymatic activity (PubChem AID 411) identified that ~3% of the MLSMR library (then at ~72K) inhibited FLuc. […] Since the MLSMR had grown to ~350K compounds, and since it was expected that a significant percentage of compounds found active in the miR-21 FLuc assay would be FLuc inhibitors, the library was screened for activity against FLuc using a biochemical assay of purified FLuc and KM concentrations of FLuc substrates (D-luciferin and ATP).
NCGC Assay Protocol Summary: Reagents: 50mM Tris acetate, pH 7.5; 10mM Mg acetate; 10uM D-luciferin (Sigma #L9504); 10uM ATP; 0.01% Tween-20; 0.05% BSA; 10nM P. pyralis luciferase (Sigma #L9506) Control compounds used were two known firefly luciferase inhibitors (compounds (2) and (5) in Auld et al., 2010), and DMSO. […]

Which Potency does the source give for COC(=O)c1ccccc1NC(=O)c1cnn(-c2ccc(F)cc2)c1-n1cccc1 here?
Its Potency is “inactive”.

Which Potency does the source give for CCOc1ccccc1C(=O)NCc1ccc2c(c1)CCN2C(=O)c1ccc(F)cc1 here?
The Potency was “inactive”.

With CC(C)(C)NC(=O)NC(=O)COC(=O)CCC1CCCCC1 as the compound, how does the Potency read?
The Potency was “inactive”.

How did the Potency turn out when Cc1ccc(NC(=O)C2CCN(S(=O)(=O)c3cc(-c4noc(C)n4)ccc3C)CC2)c(C)c1 was run?
Its Potency is “inactive”.

CC[C@H](C)C(=O)N[C@H]1CCCN1C(=O)/C=C/c1ccccc1 was tested. Which Potency did it give?
The Potency was “inactive”.

With CC(=O)N1CCCc2ccc(NS(=O)(=O)c3ccc(F)cc3F)cc21 as the compound, how does the Potency read?
Its Potency is “inactive”.

Cc1cc(/C=N/NC(=O)c2cccnc2)c(C)n1CC(C)C was tested. Which Potency did it give?
The Potency was 7.57 µM (active).

Cc1ccc(CN2CCC(CNC(=O)c3cnn(-c4ccccc4Cl)c3C3CCN(C(=O)OC(C)(C)C)CC3)CC2)cc1 was tested. Which Potency did it give?
The Potency was “inactive”.

CCCCc1ccc(NC(=S)N2CCCC(CO)C2)cc1 (centres undefined) was tested. Which Potency did it give?
The Potency was 2.69 µM (active).

COCCN(Cc1ccco1)C(=O)Cn1ncc2c([nH]c3ccccc32)c1=O was tested. Which Potency did it give?
Its Potency is “inactive”.

Which Potency does the source give for CN(C)c1ccc(NC(=O)CSc2nc(-c3ccco3)cc(C(F)(F)F)n2)cc1 here?
Its Potency is “inactive”.

Which Potency does the source give for CCOc1ccc(C(=O)Nc2c3c(nn2-c2ccccc2)CS(=O)(=O)C3)cc1 here?
The Potency was “inactive”.

How did the Potency turn out when CCc1ccc(-c2nc(SCC(=O)NC3CCCC3)n[nH]2)cc1 was run?
The Potency was 19 µM (active).

Which Potency does the source give for CCc1nc2ccccc2c(C(=O)OC2CCCCC2=O)c1C (centres undefined) here?
Its Potency is “inactive”.

For Nc1nonc1-n1nnc(C(=O)N/N=C/c2c[nH]c3ccccc23)c1-c1ccccc1, which Potency is on record?
The Potency was “inactive”.

Which Potency does the source give for O=C(CSc1nnc(-c2ccc(NS(=O)(=O)c3ccccc3)cc2)o1)NCC1CCCO1 (centres undefined) here?
The Potency was “inactive”.

COc1cccc(CNC(=O)c2cc(=O)[nH]c3ccc(S(=O)(=O)N4CCCCC4)cc23)c1 was tested. Which Potency did it give?
Its Potency is “inactive”.

How did the Potency turn out when COC(=O)C(C)Oc1ccc2c(c1)O/C(=C\c1cccc(Br)c1)C2=O (centres undefined) was run?
The Potency was “inactive”.

For CCCc1cc(-c2n[nH]c(=S)n2CC)c2ccccc2n1, which Potency is on record?
The Potency was “inactive”.

Which Potency does the source give for Cc1ccc(/C=N/NC(=O)C2=NNC(c3ccccc3)(c3ccccc3)C2)c(O)c1 here?
The Potency was “inactive”.

CC(C)C(NC(=O)c1ccc(Cl)cc1)C(=O)O (centres undefined) was tested. Which Potency did it give?
The Potency was “inactive”.

How did the Potency turn out when Cc1ccc(S(=O)(=O)NCCC(=O)NNC(=O)C2COc3ccccc3O2)cc1 (centres undefined) was run?
The Potency was “inactive”.

For O=C(O)c1cscn1, which Potency is on record?
The Potency was “inactive”.

For Cn1c(S(=O)(=O)O)nc2ccccc21, which Potency is on record?
Its Potency is “inactive”.

CCOC(=O)c1ccc(N2C(=O)c3n[nH]c(C)c3C2c2ccc(O)c(OC)c2)cc1 (centres undefined) was tested. Which Potency did it give?
Its Potency is “inactive”.

For O=C1NN(c2ccccc2)C(=O)/C1=C/c1ccc(-c2cccc(C(=O)O)c2)o1, which Potency is on record?
The Potency was 26.9 µM (active).

With O=C1C2C3C=CC(C3)C2C(=O)N1c1ccc(-c2nc3ccccc3c(=O)o2)cc1 (centres undefined) as the compound, how does the Potency read?
The Potency was 9.53 µM (active).

CSc1ccc(C2c3c(oc4ccccc4c3=O)C(=O)N2CCCN2CCOCC2)cc1 (centres undefined) was tested. Which Potency did it give?
Its Potency is “inactive”.

Which Potency does the source give for CCCc1nc2c(C)cc(-c3nc4ccccc4n3C)cc2n1Cc1ccc(-c2ccccc2C(=O)O)cc1 here?
Its Potency is 13.5 µM (active).

With O=c1c2c(nc3nc[nH]n13)CCC2 as the compound, how does the Potency read?
The Potency was “inactive”.

Cn1nc(-c2ccccc2)c2cc([N+](=O)[O-])ccc21 was tested. Which Potency did it give?
The Potency was “inactive”.

How did the Potency turn out when COCCNC(=O)COc1ccccc1C was run?
The Potency was “inactive”.

Which Potency does the source give for NC(=O)COc1ccc(C23CC4CC(CC(C4)C2)C3)cc1 here?
Its Potency is 12 µM (active).

Cc1ccc(NC(=O)CN2c3ccccc3S(=O)(=O)c3ccccc32)cc1F was tested. Which Potency did it give?
The Potency was “inactive”.

How did the Potency turn out when CC(C)COc1ccc(C(=O)OCC(=O)NCCC2=CCCCC2)cc1 was run?
The Potency was “inactive”.

How did the Potency turn out when COc1cccc(-c2nc(CS(=O)(=O)CC(=O)N3CCN(c4cc(C)ccc4C)CC3)c(C)o2)c1 was run?
The Potency was “inactive”.

With COc1cccc(Nc2nnc(SCC(=O)N3CC(=O)Nc4ccccc43)s2)c1 as the compound, how does the Potency read?
The Potency was 21.3 µM (active).

CCOc1ccc(NC(=O)Cn2c(=O)n(CCCC(=O)NCc3ccc4c(c3)OCO4)c(=O)c3ccccc32)cc1 was tested. Which Potency did it give?
The Potency was “inactive”.

With CCN1C(=O)/C(=C2\SC(N3CCCCC3)=NC2=O)c2ccccc21 as the compound, how does the Potency read?
The Potency was 3.38 µM (active).

With Cc1ccc(NS(=O)(=O)c2ccc3c(c2)CC(=O)N3)cc1Cl as the compound, how does the Potency read?
Its Potency is “inactive”.

Cc1cccc(C(CC(=O)NCC2(c3ccccc3)CCCC2)c2ccccc2)c1O (centres undefined) was tested. Which Potency did it give?
Its Potency is “inactive”.

With COc1ccc(NC(=O)CN(C)C(=O)c2cc(-c3ccc(C)o3)nc3ccccc23)cc1 as the compound, how does the Potency read?
The Potency was 3.38 µM (active).

Which Potency does the source give for N#Cc1ccc(CSc2nnc3ccccn23)cc1 here?
Its Potency is “inactive”.

For Cc1ccc(-n2c(C)nnc2SCC(=O)NC2CC2)cc1, which Potency is on record?
Its Potency is “inactive”.

How did the Potency turn out when Cc1ccnc(N2CCCC(C(=O)NC3CC3)C2)n1 (centres undefined) was run?
The Potency was “inactive”.

Which Potency does the source give for Cc1ccc2oc(=O)c3cnn(CC(=O)N4CCCCCC4)c3c2c1 here?
Its Potency is “inactive”.

For Clc1ccccc1SCc1nc2ccccc2[nH]1, which Potency is on record?
Its Potency is 13.5 µM (active).

For CN(CC(=O)Nc1ccc(F)cc1)CC(=O)N1CCCCC1, which Potency is on record?
The Potency was “inactive”.

How did the Potency turn out when COc1ccccc1C(=O)Nc1c(C(=O)Nc2ccc(C)cc2)oc2ccccc12 was run?
Its Potency is “inactive”.

With Cc1ccc2nc(-c3ccncc3)cc(C(=O)Nc3ccc4c(c3)OCCO4)c2c1 as the compound, how does the Potency read?
Its Potency is “inactive”.

CC(=O)NC1C(Oc2ccc(C)cc2)OC2COC(c3ccco3)OC2C1O (centres undefined) was tested. Which Potency did it give?
Its Potency is “inactive”.

How did the Potency turn out when CCOc1ccc2nc(/N=C/c3nc(-c4ccccc4)oc3O)sc2c1 was run?
The Potency was “inactive”.

For O=C(COC(=O)c1ccco1)NCc1ccc(Cl)cc1, which Potency is on record?
The Potency was “inactive”.

For COc1ccc(C(=O)NC2CC2)cc1OC1CCN(Cc2cnn(C)c2)CC1, which Potency is on record?
The Potency was “inactive”.

Cc1ccc(CNC(=O)c2c(O)nc3c(C)cccn3c2=O)cc1 was tested. Which Potency did it give?
The Potency was “inactive”.

COc1cccc(CNC(=O)CCC(=O)N2CC3CCCN3c3ccccc32)c1 (centres undefined) was tested. Which Potency did it give?
The Potency was “inactive”.

How did the Potency turn out when O=C(OCc1cc(=O)n2ccsc2n1)C1(c2ccc(Cl)cc2)CC1 was run?
The Potency was “inactive”.

Which Potency does the source give for CCOc1ccc(S(=O)(=O)N(CC(=O)NCCSCc2ccc(C)cc2)c2ccccc2)cc1 here?
Its Potency is “inactive”.

How did the Potency turn out when Cn1c(=O)c2c(n(Cc3ccccc3)c1=O)NC(=O)C2CC(=O)N1CCc2ccccc2C1 (centres undefined) was run?
The Potency was “inactive”.

With C=CCn1c(=O)c(C(=O)NCc2ccc3c(c2)OCO3)c(O)c2ccccc21 as the compound, how does the Potency read?
Its Potency is “inactive”.

Nc1[nH][nH]c(=O)c1N=Nc1ccc2c(c1)OCO2 was tested. Which Potency did it give?
Its Potency is 13.5 µM (active).

For CCc1nnc(SCc2nc(-c3cccc(C)c3)oc2C)c2cc3sc(C)cc3n12, which Potency is on record?
Its Potency is “inactive”.

For CCOc1ccc(OCc2cccc(C(=O)N(CC)CC)c2)cc1, which Potency is on record?
The Potency was 1.2 µM (active).

Which Potency does the source give for CCC(C)N(C(=O)CSc1nnnn1-c1ccccc1OC)C1CCS(=O)(=O)C1 (centres undefined) here?
The Potency was “inactive”.

How did the Potency turn out when COc1ccc(Cl)cc1NC(=O)CCC(=O)c1ccc(C)cc1 was run?
The Potency was “inactive”.

Which Potency does the source give for ClC1(Cl)CC1CSc1ncn[nH]1 (centres undefined) here?
The Potency was “inactive”.

For CN(C)c1cccc(C(=O)N2CCC(n3nccc3NC(=O)C3CCOC3)CC2)c1 (centres undefined), which Potency is on record?
Its Potency is “inactive”.

With COc1ccc(C(=O)Nc2ccc(C(=O)NCC3CCCO3)cc2)c(OC)c1OC (centres undefined) as the compound, how does the Potency read?
Its Potency is “inactive”.

With Cc1ccccc1Nc1nc(N)nc(COC(=O)CCC(=O)c2ccc(F)cc2)n1 as the compound, how does the Potency read?
The Potency was “inactive”.
